The list is not random: actives were taken first. Their share in the collection is about 6.6%.
KB-V1 cytotox: kills drug-selected multidrug resistant KB-V1 cells | KB-V1 MDR cells viability, CellTiter-Glo, 72 h | Potency, µM (titrated, usually from 46.1 µM), actives largely listed as cytotoxic | 400,000 tested, 3.4% active; also: % is scaled to controls: 0 for no effect and ±100 for the full control effect; nearly all actives have a fitted effect of over 60% in size
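Potencies derive from concentration-effect curves fitted to normalized luminescence (CellTiter-Glo) of KB-V1 cells treated for 72 h at 37 degrees C in phenol-red-free DMEM containing 10% FBS.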
HT1080-NT tox: kills 2HG-producing HT-1080-NT fibrosarcoma cells; HT-1080-NT fibrosarcoma viability, CellTiter-Glo ATP luminescence, 48 h; Potency, µM (doses to about 46.1 µM), inactives show at the top dose activity, negative = less viability, most hits filed as cytotoxic; 360,000 tested, 1.6% active; AID 686970;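 also: NT is the 2HG producing partner of a matched IDH1 knockdown line; 0% = DMSO-treated cells and -100% = media-only wells without cells; nearly all actives have a fitted effect of over 55% in size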
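HT-1080-NT fibrosarcoma cells (2HG-overproducing), 750 cells/well in RPMI with 5% FBS, dosed after 2 h and incubated 48 h at 37C. CellTiter-Glo luminescence normalized to DMSO and no-cell wells; concentration-response curves fitted and classed.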
TGFb inhibitor: TGF-b pathway inhibition; Potency, µM (highest dose often 46.1 µM), without a hit: at the top dose activity, negative = inhibition, hits mostly inhibitors; 410,000 tested, 1.2% active; AID 588855; HepG2 CAGA-GFP TGF-b/SMAD3 reporter, GFP fluorescence, 18 h; TGF-beta stimulated, 500 pg/mL final; also: % is scaled to controls: 0 for no effect and ±100 for the full control effect; nearly all actives have a fitted effect of over 65% in size
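Read-out: total well GFP (ex488/em500-530) summed from mean per-cell fluorescence. Cells: HEPG2 CAGA-GFP, 1% FBS DMEM, 18 h at 37 degrees C with 500 pg/mL final TGF-beta. Unstimulated wells served as the full-inhibition control; stimulated DMSO wells = 0%.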
HT1080 IDH1KD tx: HT-1080 IDH1 knockdown cell toxicity (counter line) | HT-1080 IDH1 knockdown viability, ATP luminescence, 48 h | Potency, µM (series often up to 46.1 µM), for inactives: at the top dose activity, negative = toxicity, actives largely listed as cytotoxic | 360,000 tested, 2% active;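 also: 0% = DMSO wells and -100% = cell-free medium wells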
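% activity derives from luminescence (CellTiter-Glo), normalised to DMSO and no-cell wells. HT-1080-IDH1KD cells, 750/well, had 48 h compound exposure at 37 °C.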
KB-3-1 tox: KB-3-1 parental cell cytotoxicity. 400,000 tested, 1.4% active. KB-3-1 viability, CellTiter-Glo ATP luminescence, 72 h. Potency, µM (highest dose often 46.1 µM), hits mostly cytotoxic; also: % is scaled to controls: 0 for no effect and ±100 for the full control effect; nearly all actives have a fitted effect of over 60% in size
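Luminescent ATP read-out (CellTiter-Glo) measures survival of drug-naive KB-3-1 cells after 72 h compound exposure at 37 °C. Titration series was screened from lowest to highest concentration, with DMSO vehicle plates as background controls.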
HepG2 viability: kills HepG2 cells in TGF-b inhibitor counter-screen; HepG2 CAGA-GFP viability, ATP luminescence, 18 h; Potency, µM (series often up to 46.1 µM), for inactives: at the top dose activity change, negative = cytotoxicity, most hits filed as cytotoxic; 410,000 tested, 0.76% active; AID 588856
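HepG2 CAGA-GFP cells (1000/well, DMEM with 1% FBS) received compound, then TGF-beta at 500 pg/mL final, and were incubated 18 hours at 37 degrees C. Viability was read by CellTiter-Glo luminescence. Media-only wells were set as complete cell-killing and DMSO as no toxicity.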
Active calls of the source: *. Calls follow the shape of the dose curve; as a rule, active = well fitted curve in the direction sought with a large enough effect; inconclusive = small, poorly fitted or top-dose-only effect, or another doubt; inactive = no such curve, though single readings can be large; an effect the other way counts as inactive or inconclusive. Potency is read from the fitted curve at half-maximal effect.

How did COc1ccccc1NC(=S)NCCc1c[nH]c2ccccc12 do in these assays?
KB-V1 cytotox: inactive; HT1080-NT tox: -22.2%; TGFb inhibitor: -18.5%; HT1080 IDH1KD tx: -15.7%; KB-3-1 tox: inactive; HepG2 viability: -11.8%

Results for Cc1cc(N/N=C/c2ccc(F)cc2)nc(-n2nc(C)cc2C)n1 ?
KB-V1 cytotox: inactive; HT1080-NT tox: inconclusive; TGFb inhibitor: inconclusive; HT1080 IDH1KD tx: 1.84µM*; KB-3-1 tox: inconclusive; HepG2 viability: -4.8%

How did Cc1onc(-c2ccccc2)c1C(=O)N1CCN(Cc2ccccc2)CC1 do in these assays?
KB-V1 cytotox: 23.1µM*; HT1080-NT tox: 5.7%; TGFb inhibitor: 13.9%; HT1080 IDH1KD tx: 11.4%; KB-3-1 tox: inactive; HepG2 viability: 10.0%

Results for Cc1ccc(S(=O)(=O)Oc2cccc(/C=N/n3cnnc3)c2)cc1 ?
KB-V1 cytotox: 18.4µM*; HT1080-NT tox: -17.8%; TGFb inhibitor: -18.4%; HT1080 IDH1KD tx: -28.9%; KB-3-1 tox: inconclusive; HepG2 viability: -59.0%

What do the screens show for `Cc1onc(-c2ccccc2)c1C(=O)OCC(=O)N1CCCCC1`?
KB-V1 cytotox: inactive; HT1080-NT tox: 9.7%; TGFb inhibitor: -1.8%; HT1080 IDH1KD tx: -0.9%; KB-3-1 tox: inactive; HepG2 viability: 12.1%

How did Nc1ncnc2c(C3OC(CO)C(O)C3O)c[nH]c12 (centres undefined) do in these assays?
KB-V1 cytotox: 0.291µM*; HT1080-NT tox: 0.231µM*; TGFb inhibitor: -3.0%; HT1080 IDH1KD tx: 0.146µM*; KB-3-1 tox: 0.184µM*; HepG2 viability: 3.16µM*

What do the screens show for `O=C(CNC(=S)N(Cc1ccccc1)Cc1ccccc1F)NCCc1ccc(Cl)cc1`?
KB-V1 cytotox: inconclusive; HT1080-NT tox: 16.4µM*; TGFb inhibitor: inconclusive; HT1080 IDH1KD tx: 16.4µM*; KB-3-1 tox: inactive; HepG2 viability: -30.8%

How did Cc1nn(C(C)(C)C)c(OC(=O)c2c(F)cccc2F)c1Sc1ccccc1 do in these assays?
KB-V1 cytotox: inactive; TGFb inhibitor: -23.2%; KB-3-1 tox: inactive; HepG2 viability: -47.3%

Results for COc1ccc(CCNC(=S)Nc2ccccc2C)cc1 ?
KB-V1 cytotox: inactive; HT1080-NT tox: 9.0%; TGFb inhibitor: 12.3%; HT1080 IDH1KD tx: 8.2%; KB-3-1 tox: inactive; HepG2 viability: -6.4%

Results for CCOC(=O)[C@]12CCCC=C1N(Cc1ccco1)C(=O)[C@H](CC(=O)NCCC(C)C)C2 ?
KB-V1 cytotox: inconclusive; HT1080-NT tox: 20.1%; HT1080 IDH1KD tx: 7.1%; KB-3-1 tox: inactive

What do the screens show for `Cc1cccc(Nc2nnc(SCC(=O)NC(=O)Nc3ccc4c(c3)OCCO4)s2)c1`?
KB-V1 cytotox: inconclusive; HT1080-NT tox: 23.1µM*; TGFb inhibitor: 2.6%; HT1080 IDH1KD tx: inconclusive; KB-3-1 tox: inconclusive; HepG2 viability: -6.0%

How did COc1ccccc1CN(C)C(=O)c1cc(-c2cc(OC)c(OC)c(OC)c2)nc2ccccc12 do in these assays?
KB-V1 cytotox: inconclusive; HT1080-NT tox: 14.6µM*; TGFb inhibitor: -31.1%; HT1080 IDH1KD tx: 18.4µM*; KB-3-1 tox: inactive; HepG2 viability: -8.4%

How did COc1ccc(-c2nc3sc(CCNC(=O)c4cc(Cl)ccc4OC)c(C)n3n2)cc1 do in these assays?
KB-V1 cytotox: inactive; TGFb inhibitor: -16.8%; KB-3-1 tox: inactive; HepG2 viability: -18.5%

Results for O=C(Cc1ccccc1)Nc1cc(-c2nc3cc(Cl)ccc3o2)ccc1Cl ?
KB-V1 cytotox: inactive; TGFb inhibitor: 1.7%; KB-3-1 tox: inactive; HepG2 viability: -5.1%

Results for CCCCN(CC)CCCNC(=O)c1cc2c(=O)[nH]c3ccccc3c2s1 ?
KB-V1 cytotox: inactive; HT1080-NT tox: inconclusive; TGFb inhibitor: -3.6%; HT1080 IDH1KD tx: inconclusive; KB-3-1 tox: inconclusive; HepG2 viability: -22.2%
